Source: PubChem (Buhrlage Lab, Dana-Farber Cancer Institute and Novartis Institutes for BioMedical Research (Cambridge, Mass))
USP17 block – inhibitors of human USP17 deubiquitinase; inhibition, % at 50 µM; Ubiquitin carboxyl-terminal hydrolase 17-like protein 5 (Homo sapiens), A8MUK1; 47,000 compounds, 6.5% hits; purified USP17, Ub-rhodamine cleavage fluorescence, 3 h
USP10 inh – inhibitors of human USP10 deubiquitinase; 47,000 compounds, 1.1% hits; Ubiquitin carboxyl-terminal hydrolase 10 (Homo sapiens), Q14694; inhibition, % at 20 µM; purified USP10, Ub-rhodamine fluorescence, 60 min; AID 1645856, 2021
Target sequence (Q14694 whole entry, looked up): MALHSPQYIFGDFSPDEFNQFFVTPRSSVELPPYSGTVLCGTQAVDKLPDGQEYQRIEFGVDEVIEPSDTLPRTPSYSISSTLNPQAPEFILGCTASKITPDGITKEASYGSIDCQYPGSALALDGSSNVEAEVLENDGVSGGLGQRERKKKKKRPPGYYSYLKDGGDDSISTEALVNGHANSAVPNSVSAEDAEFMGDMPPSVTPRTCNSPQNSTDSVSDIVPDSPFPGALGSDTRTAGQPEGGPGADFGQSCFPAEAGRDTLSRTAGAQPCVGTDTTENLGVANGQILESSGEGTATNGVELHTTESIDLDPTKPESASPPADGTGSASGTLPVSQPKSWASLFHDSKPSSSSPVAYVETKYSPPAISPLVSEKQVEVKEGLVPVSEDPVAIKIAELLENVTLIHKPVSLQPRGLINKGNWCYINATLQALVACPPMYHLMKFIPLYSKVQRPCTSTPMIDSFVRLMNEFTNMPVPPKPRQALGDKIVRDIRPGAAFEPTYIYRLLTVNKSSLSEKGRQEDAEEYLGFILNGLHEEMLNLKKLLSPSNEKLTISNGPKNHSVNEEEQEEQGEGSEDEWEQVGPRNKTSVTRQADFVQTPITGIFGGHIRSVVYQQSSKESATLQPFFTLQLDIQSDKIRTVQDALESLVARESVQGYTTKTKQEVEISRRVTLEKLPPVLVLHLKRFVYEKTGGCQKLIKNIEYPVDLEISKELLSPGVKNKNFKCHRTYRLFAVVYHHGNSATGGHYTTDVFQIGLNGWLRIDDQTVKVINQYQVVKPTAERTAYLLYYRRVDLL
USP28 inh – inhibitors of human USP28 deubiquitinase. Ubiquitin carboxyl-terminal hydrolase 28 (Homo sapiens), Q96RU2. purified USP28, Ub-rhodamine cleavage fluorescence, 30 min. inhibition, % at 25 µM. 47,000 compounds, 3% hits. AID 1645857, 2021
OTUD3 inh – inhibitors of human OTUD3 deubiquitinase | 47,000 compounds, 0.7% hits | AID 1645858, 2021 | OTU domain-containing protein 3 (Homo sapiens), Q5T2D3 | purified OTUD3, Ub-rhodamine fluorescence, 2 h | inhibition, % at 25 µM
USP8 block – inhibitors of human USP8 deubiquitinase; purified USP8, Ub-rhodamine cleavage fluorescence, 30 min; AID 1645853, 2021; inhibition, % at 20 µM; 47,000 compounds, 4.2% hits; Ubiquitin carboxyl-terminal hydrolase 8 (Homo sapiens), P40818
USP30 block – inhibitors of human USP30 deubiquitinase. Ubiquitin carboxyl-terminal hydrolase 30 (Homo sapiens), Q70CQ3. purified USP30, Ub-rhodamine cleavage fluorescence. inhibition, % at 25 µM. 47,000 compounds, 5.3% hits. AID 1645860, 2021
Numbers without * were called inactive; . = no result shown. Sampled rows, rich in hits. Any-hit rate of the full collection: about 13%. No stated cut-off is given here; in the data, active means inhibition above about 30%; inactive means the rest.

SMILES | USP17 block | USP10 inh | USP28 inh | OTUD3 inh | USP8 block | USP30 block
CN(C)C(=O)C1CN(C(=O)c2n[nH]c3c2CCCC3)CCN1C (centres undefined) | 9 | 0 | 8 | 5 | 11 | 26
O=C(CCn1c(=O)c2ccccc2n(Cc2ccccc2F)c1=O)N1CC=C(c2ccccc2)CC1 | 5 | 12 | 2 | 4 | 9 | 25
O=C(Nc1cc(C(F)(F)F)ccc1Cl)c1ccc(S(=O)(=O)N2CCc3ccccc3C2)cc1 | 10 | -2 | 4 | 5 | 2 | 22
Cc1ccc(S(=O)(=O)N2CCC(C(=O)Nc3nnc(C)o3)CC2)c(C)c1 | -3 | 5 | 11 | 15 | -109 | 37*
Cc1ncc(-c2nc(-c3ccccc3)cs2)c(=O)n1CC(=O)Nc1c(F)cccc1F | -119 | -11 | -196 | -121 | -13 | -431
Cn1cc(C2CCCN2CC(=O)Nc2ccc(Cl)cn2)cn1 (centres undefined) | -25 | -6 | . | -9 | -20 | .
CCN1CCCC1CN(Cc1cc2ccc(C)c(C)c2[nH]c1=O)C(=O)Nc1ccccc1F (centres undefined) | 7 | 0 | -3 | -4 | 9 | -30
O=C(O)CCCCCN1C(=O)CC(c2ccc(Cl)cc2)CC1=O | 76* | 12 | 32* | 8 | 55* | -73
Cc1ccc(CNS(=O)(=O)c2ccc3c(c2)NC(=O)CC(C)S3)cc1 (centres undefined) | 16 | 1 | 8 | 9 | 17 | 9
O=C(Cn1c(=O)n(CCCC(=O)N2CC=C(c3ccccc3)CC2)c(=O)c2ccccc21)NCCC1=CCCCC1 | 52* | 12 | -2 | 37* | 6 | 17
Cc1ccc(C)c2[nH]c(=O)c(CN(CC3CCCO3)S(=O)(=O)c3ccccc3Cl)cc12 (centres undefined) | 14 | 3 | 20 | 6 | 19 | 33*
Cc1ccc(C(=O)c2cn(CC(=O)Nc3ccc4c(c3)OCO4)c3ccccc3c2=O)cc1 | 85* | 57* | 13 | 22 | 90* | 79*
CCS(=O)(=O)N1CCc2c(nc(C3CCCCN3)[nH]c2=O)C1 (centres undefined) | 0 | -2 | 7 | 0 | -6 | -17
CCN1CCN(C(=O)c2cn3ccnc(-c4ccccc4)c3n2)CC1 | 8 | 1 | 6 | 13 | 18 | 12
COc1ccccc1CNC(=O)CCCCn1c(=O)c2ccccc2n(CC(=O)Nc2ccc(C)cc2C)c1=O | 21 | 50* | 16 | 19 | 46* | 42*
Cc1noc(-c2ccc(N3CCCC(C(=O)NCc4ccc(F)cc4)C3)nc2)n1 (centres undefined) | 58* | -1 | 16 | 14 | 3 | 28
COc1cc(NC(=O)Cn2c(=O)n(-c3ccc(CC(=O)NCc4ccco4)cc3)c(=O)c3ccccc32)cc(OC)c1 | 4 | 23 | 9 | 13 | 22 | 9
CCc1nnc(NC(=O)CN(Cc2ccccc2)S(=O)(=O)c2ccc(Cl)cc2)s1 | 63* | 13 | 12 | -3 | -26 | 55*
COc1cc(NC(=O)C2Cc3ccccc3CN2C(=O)c2ccco2)cc(OC)c1OC (centres undefined) | -5 | -3 | -6 | -8 | -4 | -34
O=C(NCC1CC1)C1CCCN(c2ccc(-c3ccccc3)nn2)C1 (centres undefined) | -10 | 0 | -3 | 30* | 0 | 0
COc1ccc(Cl)cc1NC(=O)c1ccc(N2CCCCC2)nn1 | 7 | 6 | -1 | 3 | -23 | 13
COc1ccc(-c2cc(C(=O)NCCc3ccc(S(N)(=O)=O)cc3)c3ccccc3n2)cc1 | -5 | 29 | 20 | -19 | 53* | -50
Cn1ccnc1CN1CCC([C@@H]2OC(C)(C)C3CC2[C@](C)(O)[C@@H](O)C3)CC1 (some centres undefined) | . | 5 | 16 | 15 | 0 | 32*
Cc1nn(-c2ccccc2)c2nc(C3CCN(C(=O)c4n[nH]c5c4CCC5)CC3)ccc12 | 15 | 12 | 10 | 1 | 18 | 38*
Cc1c(CC(=O)NC(C(=O)O)c2ccccc2)c(=O)oc2c(C)c(O)ccc12 (centres undefined) | 9 | 0 | 13 | 5 | 12 | 0
O=C(NCc1ccc(F)cc1)C1CCN(c2cnc(N3CCCCC3)nc2)CC1 | 5 | -3 | 69* | 6 | 15 | -10
COc1ccc(CNC(=O)c2ccc(S(=O)(=O)Nc3ccccc3F)cc2)cc1 | 25 | 7 | 11 | 8 | 12 | 31*
COc1ccc(Cn2c(C(=O)O)c(CNC3CCCCCC3)c3ccccc32)cc1 | -4 | -1 | 16 | 2 | -11 | 18
